In article PMC4336329 (PLoS ONE, 2015):
Hit rate of the full screen: of about 310,000 compounds, about 14,000 (4.5%) showed an effect of 50% or more. The effect is printed as a negative number. This excerpt belongs to a sample that is enriched for strong results.

Target: human ether-à-go-go-related gene (hERG) potassium channel (human, UniProt Q12809)
Assay: primary screen, population patch clamp on CHO cells stably expressing hERG; higher = less effect of the substance
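Note: peak tail current of the secondary pulse compared with the same well before compound.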

Chain of human ether-à-go-go-related gene (hERG) potassium channel (Q12809 whole entry, looked up): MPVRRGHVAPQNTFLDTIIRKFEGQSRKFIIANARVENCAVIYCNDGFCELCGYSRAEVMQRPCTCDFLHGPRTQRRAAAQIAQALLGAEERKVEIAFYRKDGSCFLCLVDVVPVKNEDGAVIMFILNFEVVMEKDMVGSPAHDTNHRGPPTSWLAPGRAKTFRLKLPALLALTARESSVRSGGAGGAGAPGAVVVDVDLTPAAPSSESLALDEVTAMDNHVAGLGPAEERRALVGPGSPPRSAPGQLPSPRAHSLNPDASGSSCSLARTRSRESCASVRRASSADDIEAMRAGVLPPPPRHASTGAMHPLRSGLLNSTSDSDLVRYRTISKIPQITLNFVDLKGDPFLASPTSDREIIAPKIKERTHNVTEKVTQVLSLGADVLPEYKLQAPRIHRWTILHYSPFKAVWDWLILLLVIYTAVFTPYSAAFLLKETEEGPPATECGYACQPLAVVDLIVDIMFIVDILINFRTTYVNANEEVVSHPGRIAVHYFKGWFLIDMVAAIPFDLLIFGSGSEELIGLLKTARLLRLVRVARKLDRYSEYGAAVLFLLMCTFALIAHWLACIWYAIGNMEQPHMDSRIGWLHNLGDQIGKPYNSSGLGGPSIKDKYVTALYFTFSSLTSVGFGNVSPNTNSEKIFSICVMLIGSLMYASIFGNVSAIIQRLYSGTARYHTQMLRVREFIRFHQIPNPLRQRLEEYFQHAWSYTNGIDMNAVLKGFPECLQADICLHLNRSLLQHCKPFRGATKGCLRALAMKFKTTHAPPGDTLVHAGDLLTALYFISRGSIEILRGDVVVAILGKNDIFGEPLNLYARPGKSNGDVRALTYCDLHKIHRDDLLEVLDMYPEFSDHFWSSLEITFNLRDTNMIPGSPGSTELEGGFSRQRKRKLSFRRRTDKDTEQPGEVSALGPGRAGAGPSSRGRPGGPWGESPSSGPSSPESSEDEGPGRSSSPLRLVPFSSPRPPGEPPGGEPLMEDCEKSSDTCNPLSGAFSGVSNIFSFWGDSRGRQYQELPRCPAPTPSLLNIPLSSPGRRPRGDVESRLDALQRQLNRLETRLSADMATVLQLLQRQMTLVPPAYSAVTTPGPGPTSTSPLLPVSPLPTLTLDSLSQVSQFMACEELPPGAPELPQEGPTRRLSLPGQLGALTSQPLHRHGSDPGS

Compound | hERG current change (%, negative = inhibition) at 10uM [%]
O=C(Nc1cccc(Cl)c1)N1CCC(CO)(CCOc2ccccc2)CC1 | -58.6
Cc1nn(-c2ccccc2)c(C)c1/C=N/NC(=O)c1cc(C(C)(C)C)[nH]n1 | -9.72
Cc1cc(Cl)ccc1OCC(=O)N1C(C)CCCC1C (stereo not drawn) | -6.46
COc1ccc(NC(=O)c2ccco2)cc1NC(=O)c1cc2ccccc2o1 | 3.33
O=C(COC(=O)C1CC1)Nc1nc(-c2ccc(F)c(F)c2)cs1 | 4.93
OC(CNCc1ccc(F)cc1)(c1ccc(F)cc1)c1ccc(F)cc1 | -33.7
Cc1ccc(-c2c(C(=O)N/N=C/c3cccs3)nnn2-c2nonc2N)cc1 | 29.8
O=C(/C=C/c1ccco1)Nc1ccc(N2CCCC2)cc1 | 10.5
CN(Cc1cccc(C(F)(F)F)c1)C(=O)C1CCC(=O)N(CC2CCCCC2)C1 (stereo not drawn) | -6.77
OCCNc1nc(OCC(F)(F)F)nc(N2CCN(C34CC5CC(CC(C5)C3)C4)CC2)n1 | -37.9
CNCc1c(OCc2ccccc2F)ccc2ccccc12.Cl | -63.5
COC(=O)c1ccc(Oc2nc(NC(C)C)nc(N(C)C)n2)cc1 | 12.5
O=c1[nH]ncn2cccc12 | 24.1
O=C(Nc1ccc2c(c1)CCC2)C1CCN(c2ncccn2)CC1 | 20.6
Cc1ccccc1NC(=O)CSc1nnc(-c2ccccc2)n1-c1ccccc1 | -51.4
COc1cc(C(=O)NCCNC(=O)c2ccc(C)nc2)cc(OC)c1OC | 11.8
CC1CCN(CCCn2c(SCC(=O)Nc3ccccc3Cl)nc3ccccc3c2=O)CC1 | -70.8
Cc1ccc(OCC(=O)NCCN2CCN(C(=O)COc3ccc(C)cc3)CC2)cc1 | -65.9
CC(=O)N/C(=C\c1ccccc1)C(=O)OCC(=O)N(CC(C)C)c1c(N)n(Cc2ccccc2)c(=O)[nH]c1=O | 6.75
CCc1ccc(NC(=O)C/C(C)=N/NC(=O)COc2ccccc2C)cc1 | -53.2
Cc1csc(N2CCN(c3cc4c(cc3Cl)nc(-c3ccncc3)n4CCCN3CCCC3)CC2)n1 | -64.8

Compound | hERG current change (%, negative = inhibition) at 10uM [%]
O=C(O)c1ccc(N=Cc2c(O)[nH]c(=O)[nH]c2=O)cc1 | 8.59
CCN(CC)S(=O)(=O)c1ccc(NCc2ccccc2)nc1 | -11.3
COc1ccc(F)cc1S(=O)(=O)NCC(c1ccc2c(c1)OCO2)N1CCN(C)CC1 (stereo not drawn) | -45.6
Cc1cc(-c2ccc(N3CCOCC3)cc2)nc2ccccc12.Cl | 3.53
NC(=O)c1c(NC(=O)c2ccccc2Cl)sc2c1CCC2 | 15.1
O=C(CCCC1=NS(=O)(=O)c2ccccc2N1)N1CCN(c2ccc([N+](=O)[O-])cc2)CC1 | -1.34
CCOc1ccc(-c2cc(C(=O)N3CCN(c4ccccn4)CC3)c3ccccc3n2)cc1 | 2.79
CCOC(=O)C1=C(C)NC(=O)CC1c1ccccc1OC (stereo not drawn) | 7.62
COCCn1c(C)cc(C2=NNC(=Nc3ccc(OC)cc3)SC2)c1C | 1.3
COc1ccc(-c2[nH]ncc2CN2CCCCCCC2)c(OC)c1 | -54.7
C=C1CCN([C@H](C(=O)NCc2ccccc2)C(C)C)S(=O)(=O)c2ccccc21 | 3.33
O=C(CCCn1ncn2c(cc3occc32)c1=O)N1CCc2ccccc2C1 | -63
O=C(Nc1cccc(Cl)c1N1CCOCC1)c1ccc(Br)o1 | 6.64
CCOC(=O)C1C(c2cccc(F)c2)NC(=S)NC1(O)C(F)(F)F (stereo not drawn) | -14.4
O=C(COc1coc(CN2CCN(c3ccccc3F)CC2)cc1=O)NC1CCCCC1 | -21.6
N/C(=N\OC(=O)c1ccc(Cl)c(Cl)c1)c1ccccn1 | 3.76
NC(=O)C1CCN(c2nc(-c3ccccc3)nc3ccccc23)CC1 | -56
CCOC(=O)c1[nH]c2cc(OC)c(OC)cc2c1NC(=O)c1ccc2c(c1)OCO2 | -4.45
CCOC(=O)c1sc2nc(CC(=O)OC)nc(NCC(=O)OC)c2c1C | -9.05
Cc1ccccc1N1CCN(CC(=O)Nc2ccccc2C(=O)NC2CC2)CC1 | -62.4
O=C(NCS(=O)(=O)c1ccccc1)c1ccccc1 | -0.415

Compound | hERG current change (%, negative = inhibition) at 10uM [%]
COc1ccc(C2=CSC3=NCCN23)cc1[N+](=O)[O-] | -26.1
CCN1CCN(c2ncc(C(=O)Nc3ccccc3C(=O)OC)c3ccccc23)CC1 | -47.2
Cc1cc(C)cc(NC(=O)C2CCCN(S(=O)(=O)c3c(C)noc3C)C2)c1 (stereo not drawn) | -4.34
CC1CCCC(C)N1C(=O)COC(=O)c1c[nH]c2ccccc12 (stereo not drawn) | -5.3
Cn1c(=NCC(O)COc2ccccc2)sc2ccccc21 (stereo not drawn) | -42.7
Cc1sc(NC(=O)c2ccco2)c(C(c2cccnc2)N2CCN(C)CC2)c1C (stereo not drawn) | -32.7
CC(=O)c1c(C(C)=O)c(C)n(C2CCCCC2)c1C | 2.97
O=C(Nc1nc2ccccc2[nH]1)c1ccc(Cl)c(S(=O)(=O)N2CCCC2)c1 | -9.28
COc1cc2c(cc1OC)CN(CC(=O)Nc1ccccc1C(=O)NC1CC1)CC2 | -24.5
COc1ccc2ccccc2c1CNCCc1ccccc1.Cl | -53.1
COc1ccc(CN(C(=O)CN2C(=O)NC3(CCC(C)CC3)C2=O)C(C)Cc2cccs2)cc1 (stereo not drawn) | -68.7
COc1cc(CN2CCC(n3nccc3NC(=O)c3ccccc3OC)CC2)ccc1F | -76.7
CCN(CC(=O)Nc1ccc(Br)c(C)c1)CC(=O)NC(C)C | -4.86
Cc1ccc(S(=O)(=O)NN2C(=O)/C(=C/c3ccc(C(=O)O)cc3)SC2=S)cc1 | 19.9
Cc1ccccc1OC1CCN(C(=O)C2CCC(=O)N(C3CCCC3)C2)CC1 (stereo not drawn) | 3.16
CN(C(=O)COC(=O)c1cc(-c2ccccc2Cl)nc2ccccc12)C1CCS(=O)(=O)C1 (stereo not drawn) | -30.9
O=C(c1cccc([N+](=O)[O-])c1)N1CCN(Cc2ccc3c(c2)OCO3)CC1 | -44.3
O=C(c1cccc(C(F)(F)F)c1)C1CCCN(Cc2cccn2-c2ncccn2)C1 (stereo not drawn) | -95.7
COC(=O)c1ccc(NC(=O)c2ccc3nsnc3c2)cc1 | 4.15
CC(=O)Nc1ccc(C(=O)NNC(=O)c2ccccc2-n2cccc2)cc1 | 6.54
Nn1c(COc2ccc(Cl)cc2)nc2ccccc2c1=O | -34.8

Compound | hERG current change (%, negative = inhibition) at 10uM [%]
Cc1cc(N(C)Cc2ccccc2)nc(-c2ccccc2)n1 | -24.1
O=C(CNC(=S)N(Cc1ccccc1Cl)C1CCCC1)NCCCN1CCOCC1 | 7.4
CCOc1ccc(C2C=C(c3ccccc3)Nc3ncnn32)cc1 (stereo not drawn) | -47.2
CC(=O)c1c(N2CCCC2)nc(=S)n(-c2ccccc2)c1C | -0.251
O=C(C1CCCN(Cc2ccccc2F)C1)N1CCc2ccccc2C1.O=C(O)C(=O)O (stereo not drawn) | -22.6
CCOc1cccc2sc(N(CCCN(C)C)C(=O)c3ccc(S(=O)(=O)N(C)c4ccccc4)cc3)nc12.Cl | -83.7
CC1CN(CCCCOc2ccc(F)cc2)CC(C)O1.O=C(O)C(=O)O (stereo not drawn) | -42.7
COc1cccc(C(=O)NCC(c2ccco2)N2CCc3ccccc3C2)c1 (stereo not drawn) | -17
CCC1CCCCN1CCNC(=O)CNS(=O)(=O)c1ccc2nc(C)sc2c1 (stereo not drawn) | 10.5
CN(CCOc1ccc(Br)cc1)CC(O)c1ccccc1.O=C(O)C(=O)O (stereo not drawn) | -63.1
Cc1ccc(C(=O)Nc2cc(S(=O)(=O)N3CCOCC3)ccc2N2CCCC2)cc1 | -8.42
CC(=O)N1c2ccc(S(=O)(=O)NCCC(=O)Nc3ccc(OC(F)(F)F)cc3)cc2CC1C (stereo not drawn) | -13.6
COc1ccccc1CCNCc1ccc(OC)c(OC)c1OC.O=C(O)C(=O)O | 15.5
O=C(/C=C/c1ccc([N+](=O)[O-])cc1)NCc1ccco1 | -24.1
COc1ccc(S(=O)(=O)N2CCN(c3nc(-c4cccnc4)nc4ccccc34)CC2)cc1 | -39
COc1cc(CNCCc2ccc(F)cc2)ccc1OCc1ccc(Cl)nc1.Cl | -68.2
O=C(Cn1nc(-c2ccccc2)ccc1=O)Nc1cccc(NC(=O)c2ccccn2)c1 | -0.657
CCOC(=O)N1CCN(C(=O)C2CC(=O)N(c3ccc(C)cc3)C2)CC1 (stereo not drawn) | -47.9
CCc1sc(C(=O)Nc2cc(S(=O)(=O)N3CCOCC3)ccc2OC)cc1C | 7.24
N#Cc1ccc(CSc2nnc(NC(=O)c3ccc(=O)[nH]c3)s2)cc1 | 3.51
CCOc1nc2ccccc2cc1C=O | -5.31
